# Data from PubChem BioAssay.
# Active and inactive are the calls of the source.
# Key:
# [1] = tested on: Plasmodium falciparum Sir2 (PF13_0152, Sir2A); test: Plasmodium falciparum Sir2A binding compounds – biochemical, small-molecule microarray, 635 nm fluorescence, primary screen (AID 1098); details: fluorescence 635 nm, higher = more signal;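 further: score merges spot fluorescence intensity with its signal-to-noise ratio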
# [2] = probe aDKK1 binding to arrayed compounds – biochemical, biotinylated probe, 635/667 nm fluorescence, primary screen (AID 1099); details: small-molecule microarray, higher = more signal;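 further: score merges 667nm spot fluorescence with signal to noise across triplicate slides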
# [3] = probe aCHRDL2 binding to arrayed compounds – biochemical, biotinylated probe, 635/667 nm fluorescence, primary screen (AID 1100); details: small-molecule microarray, higher = more signal
# [4] = change in splice reporter luminescence, either direction, cell-based, HEK293, spliceosome inhibition project, primary screen (AID 1101); details: HEK293 splicing luciferase reporter, 24 h, higher = more signal, called active from +8 up or from −8 down;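 further: HEK293 cells carrying a splicing-competent luciferase reporter gene; test concentration not given here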
# [5] = target: Fibroblast growth factor 10 (Homo sapiens) (UniProt O15520); test: compounds binding fibroblast growth factor 10 – biochemical, small-molecule microarray, 635 nm fluorescence, primary screen (AID 1102); details: FGF10 binding, fluorescence 635 nm, higher = more signal
# Chain of Fibroblast growth factor 10 (Homo sapiens) (O15520 whole entry, looked up): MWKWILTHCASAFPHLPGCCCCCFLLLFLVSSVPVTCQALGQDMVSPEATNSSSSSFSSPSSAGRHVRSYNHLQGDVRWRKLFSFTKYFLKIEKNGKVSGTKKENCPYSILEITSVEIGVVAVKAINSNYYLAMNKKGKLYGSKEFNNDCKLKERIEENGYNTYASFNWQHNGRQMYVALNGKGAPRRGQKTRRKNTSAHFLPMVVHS
# [6] = tested on: glycogen synthase kinase-3 (GSK3A per assay name; protocol says GSK3B); test: compounds binding glycogen synthase kinase-3 – biochemical, small-molecule microarray, 635 nm fluorescence, GSK3A, primary screen (AID 1103); details: fluorescence 635 nm, higher = more signal; further: the record names both GSK3A and GSK3B
# [7] = target: Epidermal growth factor receptor (Homo sapiens) (UniProt P00533); test: compounds binding epidermal growth factor receptor – biochemical, small-molecule microarray, 635 nm fluorescence, primary screen (AID 1104); details: EGFR binding, higher = more signal;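 further: score merges 667 nm emission intensity with spot signal to noise over triplicate slides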
# Chain of Epidermal growth factor receptor (Homo sapiens) (P00533 whole entry, looked up): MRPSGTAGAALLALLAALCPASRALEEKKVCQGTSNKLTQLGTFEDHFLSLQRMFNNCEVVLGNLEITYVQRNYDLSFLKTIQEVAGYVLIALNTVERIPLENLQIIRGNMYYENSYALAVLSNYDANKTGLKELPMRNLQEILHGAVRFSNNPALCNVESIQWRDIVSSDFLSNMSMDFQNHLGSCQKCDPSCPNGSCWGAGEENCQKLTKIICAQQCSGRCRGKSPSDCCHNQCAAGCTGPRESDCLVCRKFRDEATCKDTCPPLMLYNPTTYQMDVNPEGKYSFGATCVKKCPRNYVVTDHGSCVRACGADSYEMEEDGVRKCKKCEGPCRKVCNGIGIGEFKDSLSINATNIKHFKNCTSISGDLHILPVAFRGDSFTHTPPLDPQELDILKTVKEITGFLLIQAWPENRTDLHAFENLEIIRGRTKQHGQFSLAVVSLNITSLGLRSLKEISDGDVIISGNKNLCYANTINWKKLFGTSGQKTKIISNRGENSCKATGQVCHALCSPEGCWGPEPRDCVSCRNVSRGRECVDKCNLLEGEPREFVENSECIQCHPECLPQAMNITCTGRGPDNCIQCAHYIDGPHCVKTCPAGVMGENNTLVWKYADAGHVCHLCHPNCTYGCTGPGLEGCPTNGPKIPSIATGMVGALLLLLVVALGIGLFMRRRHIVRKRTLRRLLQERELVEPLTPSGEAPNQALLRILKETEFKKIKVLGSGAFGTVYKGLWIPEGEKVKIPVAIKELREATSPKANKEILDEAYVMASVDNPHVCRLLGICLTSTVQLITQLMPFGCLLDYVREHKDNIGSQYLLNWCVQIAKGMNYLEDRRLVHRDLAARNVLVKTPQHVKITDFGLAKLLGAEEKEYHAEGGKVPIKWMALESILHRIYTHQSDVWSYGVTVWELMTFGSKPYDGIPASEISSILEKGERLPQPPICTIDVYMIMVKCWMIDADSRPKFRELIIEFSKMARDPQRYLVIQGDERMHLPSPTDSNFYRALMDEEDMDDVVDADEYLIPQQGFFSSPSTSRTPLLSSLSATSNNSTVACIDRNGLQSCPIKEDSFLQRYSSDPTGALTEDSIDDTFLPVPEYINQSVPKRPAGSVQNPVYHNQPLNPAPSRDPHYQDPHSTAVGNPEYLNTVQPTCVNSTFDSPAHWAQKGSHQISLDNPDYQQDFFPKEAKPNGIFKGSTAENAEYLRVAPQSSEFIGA
# [8] = target: Follistatin-related protein 3 (Homo sapiens) (UniProt O95633); test: compounds binding follistatin-related protein 3 – biochemical, small-molecule microarray, 635 nm fluorescence, primary screen (AID 1105); details: FSTL3 binding, higher = more signal;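 further: score merges emission near 667 nm and signal to noise per printed spot across three slides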
# Chain of Follistatin-related protein 3 (Homo sapiens) (O95633 whole entry, looked up): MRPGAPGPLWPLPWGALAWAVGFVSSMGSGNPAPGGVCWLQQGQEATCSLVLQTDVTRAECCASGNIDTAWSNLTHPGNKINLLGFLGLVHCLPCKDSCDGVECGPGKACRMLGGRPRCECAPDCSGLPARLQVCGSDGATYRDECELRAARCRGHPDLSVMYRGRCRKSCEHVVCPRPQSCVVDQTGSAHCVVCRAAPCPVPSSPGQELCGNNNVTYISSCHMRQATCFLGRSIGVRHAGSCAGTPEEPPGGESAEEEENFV
# [9] = target: Dickkopf-related protein 1 (Homo sapiens) (UniProt O94907); test: small molecules binding DKK1 protein – biochemical, small-molecule microarray, 635 nm fluorescence scan, primary screen (AID 1106); details: higher = more signal;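 further: score merges emission near 667 nm with signal to noise over three replicate slides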
# Chain of Dickkopf-related protein 1 (Homo sapiens) (O94907 whole entry, looked up): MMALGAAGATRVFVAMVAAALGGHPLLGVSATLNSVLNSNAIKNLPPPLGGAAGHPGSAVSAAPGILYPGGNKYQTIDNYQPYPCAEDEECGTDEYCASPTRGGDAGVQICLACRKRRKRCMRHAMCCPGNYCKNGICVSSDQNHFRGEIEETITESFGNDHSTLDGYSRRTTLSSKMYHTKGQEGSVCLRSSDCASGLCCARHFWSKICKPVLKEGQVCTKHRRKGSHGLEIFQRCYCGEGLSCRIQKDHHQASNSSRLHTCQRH
# [10] = tested on: Inhibin beta A chain (activin A); test: small molecules binding activin A – biochemical, small-molecule microarray, 635 nm fluorescence scan, primary screen (AID 1107); details: INHBA, higher = more signal;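 further: mouse activin A protein probed at 4.33 µg/mL on printed slides; score merges bound-protein fluorescence near 667 nm with spot signal-to-noise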
# [11] = tested on: Human papillomavirus type 1a protein E7 (residues 44-93); test: small molecules binding HPV E7 44-93 – biochemical, small-molecule microarray, residues 44-93, 635 nm fluorescence, primary screen (AID 1108); details: fluorescence 635 nm, higher = more signal;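 further: E7 fragment applied at 1 µg/mL in TBST for 1 h at 4 C; score combines spot fluorescence with its signal to noise ratio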
# [12] = hepatitis C replication reporter changes, two-sided – Huh7 cells, luciferase reporter, HCV replication inhibitor project, primary screen (AID 1109); details: Huh7 HCV replicon luciferase reporter, 48 h; higher = more signal;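 further: huh7 hepatoma cells harbouring a luciferase neomycin HCV replicon reporter; luciferase luminescence as measure of HCV replicon replication; test concentration not given here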
# [13] = target: Left-right determination factor 2 (Homo sapiens) (UniProt O00292); test: small molecules binding LEFTY2 protein – biochemical, small-molecule microarray, 635 nm fluorescence scan, primary screen (AID 1110); details: higher = more signal
# Chain of Left-right determination factor 2 (Homo sapiens) (O00292 whole entry, looked up): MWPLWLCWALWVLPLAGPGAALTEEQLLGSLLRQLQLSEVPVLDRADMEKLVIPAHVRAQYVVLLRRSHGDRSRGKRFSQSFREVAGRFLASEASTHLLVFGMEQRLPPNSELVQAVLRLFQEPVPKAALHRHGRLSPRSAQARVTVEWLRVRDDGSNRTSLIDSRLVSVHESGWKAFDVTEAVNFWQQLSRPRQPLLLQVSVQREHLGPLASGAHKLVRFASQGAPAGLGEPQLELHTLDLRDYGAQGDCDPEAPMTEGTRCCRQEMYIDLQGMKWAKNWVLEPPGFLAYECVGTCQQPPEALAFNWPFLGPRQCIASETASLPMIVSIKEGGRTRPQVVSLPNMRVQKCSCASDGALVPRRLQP
# [14] = target: Calmodulin-1 (Homo sapiens) (UniProt P0DP23); test: small molecules binding calmodulin-1 with EGTA – biochemical, small-molecule microarray, Cy5-labelled CALM1, profiling panel (AID 1111); details: Cy5-CALM1 binding fluorescence, higher = more signal;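 further: labelled calmodulin applied in Tris saline Tween buffer holding calcium plus EGTA and DTT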
# [15] = target: Calmodulin-1 (Homo sapiens) (UniProt P0DP23); test: small molecules binding Ca-loaded calmodulin-1 – biochemical, small-molecule microarray, Cy5-labelled CALM1, plus calcium, artefact control for SMM control-protein annotation, profiling panel (AID 1112); details: Cy5-CALM1 binding fluorescence, higher = more signal;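 further: score merges spot fluorescence with signal to noise from triplicate slides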
# [16] = probe aWnt5a binding to arrayed compounds – biochemical, biotinylated probe, 635/667 nm fluorescence, primary screen (AID 1113); details: small-molecule microarray, higher = more signal;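 further: score merges 667 nm fluorescence intensity with signal-to-noise per printed feature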
# [17] = probe aShh binding to arrayed compounds – biochemical, biotinylated probe, 635/667 nm fluorescence, primary screen (AID 1114); details: small-molecule microarray, higher = more signal;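 further: probe is biotin-labelled aShh protein from a stem cell growth factor screen; measures binding of labelled protein to compounds printed on the slide; score merges feature fluorescence at 667 nm with signal-to-noise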
# [18] = probe aNog binding to arrayed compounds – biochemical, biotinylated probe, 635/667 nm fluorescence, primary screen (AID 1115); details: small-molecule microarray, higher = more signal;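 further: probe is biotinylated aNog protein used at 0.15 µg/mL for 1 h at 4 C; z-score combines 667 nm fluorescence of each spot with its signal to noise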
# [19] = target: Torsin-1A-interacting protein 1 (Homo sapiens) (UniProt Q5JTV8); test: compound microarray binding of lysate hLAP1 – cell lysate, small-molecule microarray, COS7 lysate, 635/667 nm fluorescence, primary screen (AID 1116); details: 635 nm fluorescence, higher = more signal
# Chain of Torsin-1A-interacting protein 1 (Homo sapiens) (Q5JTV8 whole entry, looked up): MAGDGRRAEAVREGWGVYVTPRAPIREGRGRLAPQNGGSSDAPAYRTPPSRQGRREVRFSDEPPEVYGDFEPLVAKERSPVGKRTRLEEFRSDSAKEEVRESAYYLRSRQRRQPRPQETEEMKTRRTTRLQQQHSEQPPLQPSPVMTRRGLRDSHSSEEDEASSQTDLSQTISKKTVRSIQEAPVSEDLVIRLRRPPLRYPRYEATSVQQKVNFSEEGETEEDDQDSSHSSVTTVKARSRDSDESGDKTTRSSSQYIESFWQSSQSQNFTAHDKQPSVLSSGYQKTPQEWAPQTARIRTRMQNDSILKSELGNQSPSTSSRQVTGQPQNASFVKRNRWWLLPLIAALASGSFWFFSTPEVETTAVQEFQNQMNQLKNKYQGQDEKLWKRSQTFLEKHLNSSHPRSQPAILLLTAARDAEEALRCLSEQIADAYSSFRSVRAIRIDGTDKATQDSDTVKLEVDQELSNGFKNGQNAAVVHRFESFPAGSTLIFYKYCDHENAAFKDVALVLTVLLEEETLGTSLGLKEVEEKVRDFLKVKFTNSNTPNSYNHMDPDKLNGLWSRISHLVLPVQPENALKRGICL
# [20] = target: Alpha-bungarotoxin (Bungarus multicinctus) (UniProt P60615); test: compounds binding labelled alpha-BTX control protein – biochemical, small-molecule microarray, Alexa647 label, 635/667 nm fluorescence, artefact control for SMM control protein annotation, profiling panel (AID 1117); details: alpha-BTX-A647 binding fluorescence, higher = more signal
# Chain of Alpha-bungarotoxin (Bungarus multicinctus) (P60615 whole entry, looked up): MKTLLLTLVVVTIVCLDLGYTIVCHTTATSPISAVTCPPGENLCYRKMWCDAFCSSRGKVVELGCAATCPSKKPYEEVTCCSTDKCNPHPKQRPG
Compound,composite z-score [1],composite z-score [2],composite z-score [3],z-score [4],composite z-score [5],composite z-score [6],composite z-score [7],composite z-score [8],composite z-score [9],composite z-score [10],composite z-score [11],z-score [12],composite z-score [13],composite z-score [14],composite z-score [15],composite z-score [16],composite z-score [17],composite z-score [18],composite z-score [19],composite z-score [20]
C=C(C(=O)CC[C@@H](OC(C)=O)c1ccccc1OCCO)C(C)C,0.967,-0.416,-0.0909,-1.41 (inactive),1.14,-0.465,-0.847,-0.406,0.108,0.959,-0.512,-3.88,-0.325,-0.942,-1.21,-0.202,-0.153,-0.0783,0.495,-0.175
COCCCNC(=O)[C@@]1(Cc2ccccc2CN=[N+]=[N-])COC(c2ccc(OCCCO)cc2)=N1,1.59,1.28,1.39,-0.807 (inactive),1.38,0.266,-0.474,-0.0087,-1.58,0.731,0.989,-1.97,-0.645,1.78,0.96,0.299,0.454,1.75,2.45,0.911
NC(=O)N1C(=O)C2C(C1=O)C1C=C(c3ccc(CO)cc3)C2C(C2CC2)N1Cc1cc2c(cc1Br)OCO2 (stereo not given),0.105,0.176,0.691,-0.87 (inactive),0.151,0.314,-0.505,-0.0544,-0.196,1.34,0.0207,-1.03,-0.254,0.438,0.163,-0.124,-0.0146,-0.0689,1.11,0.55
CC(C)C[C@@H]1NC(=O)[C@@]23C(=O)N[C@@H](Cc4ccccc4)C2[C@H](C)[C@@]2(C)O[C@H]2C3/C=C/C/C=C\CNC(=O)[C@H](Cc2ccccc2)NC1=O (stereo not given in full),0.608,-0.117,-0.417,-0.639 (inactive),0.286,0.151,0.137,0.315,0.335,1.49,-1.3,-2.08,0.534,-0.388,-0.485,-0.152,-0.2,-0.194,0.569,0.792
CC(C)CNC(=O)[C@@H]1c2ccccc2C(=O)N(Cc2ccc(OC(F)(F)F)cc2)[C@H]1c1ccc(CO)cc1,1.46,0.799,0.922,-0.787 (inactive),0.64,1.28,0.346,1.26,0.407,0.254,-0.491,-0.913,0.569,0.986,-0.614,0.0519,-0.0234,0.327,1.69,1.74
NCCCCCNC(=O)[C@H]1C[C@H]2C(=O)NCC(=O)N2[C@H]1c1ccc(O)cc1,1.02,0.154,0.212,-0.25 (inactive),1.37,1.31,0.383,1.07,1.74,0.324,0.861,0.245,1.49,1.53,0.954,-0.0981,-0.206,-0.216,0.712,2.71
CC(C)(C)OC(=O)CC[C@]1(C(=O)NCc2ccccc2)N=C(c2ccc(OCCCO)cc2)O[C@H]1c1ccccc1N=[N+]=[N-],1.02,1.36,1.35,-2.19 (inactive),1.21,1.29,-0.0113,1,0.496,0.947,-0.385,-0.5,0.478,2.14,0.756,0.17,0.57,1.11,1.63,2.77
C=C(COC)C(=O)CC[C@H](OC(=O)c1ccccc1-c1ccccc1C(=O)O)c1ccccc1OCCO,1.52,-0.227,-0.053,-0.51 (inactive),0.595,0.264,-0.124,0.159,0.307,1.1,-0.15,-1.46,0.273,0.209,-0.749,-0.118,0.267,0.0707,0.423,0.737
[N-]=[N+]=Nc1ccccc1[C@H]1OC(c2ccc(OCCCO)cc2)=N[C@@]1(Cc1ccccc1)C(N)=O,0.929,1.46,1.23,-1.86 (inactive),1.09,1.28,0.13,1.09,0.0868,1.43,1.33,-0.742,0.172,2.26,1.12,0.0998,1.03,0.489,1.12,3.09
O=C(NCc1ccccc1)[C@@H]1c2ccccc2C(=O)N(Cc2ccccc2Cl)[C@H]1c1ccc(CO)cc1,0.447,1,1.01,-1.05 (inactive),0.814,1.32,0.183,1.42,0.909,0.791,1.05,-0.267,0.671,-0.23,0.0368,0.0297,0.123,0.522,1.21,1.67
CO[C@H]1O[C@H](CO)[C@@H](OC(=O)Nc2ccccc2)[C@H](OC(=O)Nc2ccc3c(c2)OCO3)[C@H]1OC(=O)Nc1ccc2c(c1)OCO2,1.59,0.666,0.757,-0.618 (inactive),0.729,0.741,-0.242,0.292,0.0894,0.798,0.538,-1.04,0.452,1.65,-0.617,0.0973,0.0898,1.19,1.51,0.485
